# TDP1 cell CPT = growth inhibition of DT40 Tdp1-/-;hTDP1 cells with camptothecin (screen for TDP1 inhibitors); chicken DT40 Tdp1-/-;hTDP1 cells + 20 nM CPT, ATP luminescence, 48 h; Potency, µM (highest dose often 46.2 µM), inactives show at the highest dose activity change, negative = growth inhibition, hits mostly inhibitors; actives 12% (n = 420,000); also: potency is read from the fitted curve at half-maximal effect; nearly all actives have a fitted effect of over 55% in size
#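 Chicken DT40 Tdp1-/- cells complemented with human TDP1, 400 cells/well, exposed to compounds plus 20 nM camptothecin for at least 48 h at 37 C; viability read as ATP content by CellTiter-Glo luminescence.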
# HT1080 IDH1KD tx = toxicity to HT-1080 IDH1 knockdown cells (counter line); HT-1080 IDH1 knockdown viability, ATP luminescence, 48 h; Potency, µM (doses to about 46.1 µM), inactives show at the highest dose activity, negative = toxicity, most hits filed as cytotoxic; actives 2% (n = 360,000); AID 686971;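 also: potency is read from the fitted curve at half-maximal effect; 0% = DMSO wells and -100% = cell-free medium wells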
#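 IDH1KD HT-1080 cells, 750/well, RPMI + 5% FBS; compound pinned after 2 h settling; 48 h, 37 °C; CellTiter-Glo luminescence; % activity normalised to DMSO and no-cell wells; curves fitted, classed by r2 and efficacy.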
# TDP1 cell noCPT = qHTS for Inhibitors of human tyrosyl-DNA phosphodiesterase 1 (TDP1): qHTS in cells in absence of CPT. AID 686978, 2013. actives 15% (n = 420,000). Potency, µM (highest dose often 46.2 µM), inactives show top-dose activity change, negative = growth inhibition, hits mostly inhibitors. DT40 Tdp1-/- hTDP1 cells, no CPT, ATP luminescence, 48 h; also: potency is read from the fitted curve at half-maximal effect; nearly all actives have a fitted effect of over 55% in size
#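 Chicken DT40 Tdp1-/- cells complemented with human TDP1, screened without camptothecin (DMSO vehicle only), 400 cells/well. Compounds pin-transferred, cells incubated at 37 °C for at least 48 hr. Growth read as ATP-dependent luminescence (CellTiter-Glo, 30 min at RT).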
# IL1B secr inh = inflammasome signaling inhibition, IL-1 beta readout; THP-1 LPS/ATP IL-1B secretion, AlphaLISA, 16 h; active compounds read low; activity change, % at 57.5 µM; actives 4.7% (n = 360,000); in the data active = activity change below about -50%; inconclusive = mostly about -30% to -49%
#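 THP-1 cells pretreated 1 hr with compounds (up to 57.5 uM final), then stimulated with LPS (250 ng/mL final) plus ATP (1.25 mM final); secreted IL-1B measured by AlphaLISA after 16 hr, decreased signal indicating inhibition.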
# ALOX12 inh = ALOX12 (human) lipoxygenase inhibition; P18054; AID 1671190; actives 1.1% (n = 580,000); purified 12hLO, xylenol orange hydroperoxide absorbance; Potency, µM (top dose mostly 108 µM), without a hit: at the highest dose activity change, negative = inhibition, hits mostly inhibitors; also: potency is read from the fitted curve at half-maximal effect
# Target sequence (P18054 whole entry, looked up): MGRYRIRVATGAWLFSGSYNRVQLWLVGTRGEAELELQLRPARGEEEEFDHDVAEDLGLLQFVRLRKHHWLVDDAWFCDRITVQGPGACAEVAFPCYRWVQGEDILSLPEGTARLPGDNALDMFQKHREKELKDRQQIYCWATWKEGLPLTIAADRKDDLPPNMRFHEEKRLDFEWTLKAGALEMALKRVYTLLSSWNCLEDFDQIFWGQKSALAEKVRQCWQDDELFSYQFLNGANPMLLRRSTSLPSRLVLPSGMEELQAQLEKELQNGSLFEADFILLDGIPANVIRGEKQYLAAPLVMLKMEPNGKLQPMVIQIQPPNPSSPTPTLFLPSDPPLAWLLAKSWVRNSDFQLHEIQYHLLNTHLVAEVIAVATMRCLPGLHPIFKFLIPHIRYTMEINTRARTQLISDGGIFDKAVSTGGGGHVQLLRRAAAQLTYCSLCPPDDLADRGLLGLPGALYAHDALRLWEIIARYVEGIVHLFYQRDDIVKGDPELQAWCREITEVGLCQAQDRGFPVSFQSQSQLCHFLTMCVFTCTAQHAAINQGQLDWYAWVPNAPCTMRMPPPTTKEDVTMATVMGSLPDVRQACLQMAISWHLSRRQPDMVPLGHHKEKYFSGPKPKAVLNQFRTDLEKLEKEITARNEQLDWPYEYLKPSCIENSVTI
#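 Purified human 12hLO at 150 nM in 25 mM Hepes, 0.01% Triton X-100, pH 7.0, preincubated 15 min at room temperature with compound. Reaction started with 40 uM arachidonic acid, 30 min at room temperature. Hydroperoxide measured by Fe-xylenol orange, 573/405 nm absorbance ratio.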
# HT1080NT lethal = kills 2HG-producing HT-1080-NT fibrosarcoma cells. Potency, µM (titrated, usually from 46.1 µM), inactives show at the top dose activity, negative = less viability, most hits filed as cytotoxic. AID 686970. actives 1.6% (n = 360,000). HT-1080-NT fibrosarcoma viability, CellTiter-Glo ATP luminescence, 48 h;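 also: NT is the 2HG producing partner of a matched IDH1 knockdown line; potency is read from the fitted curve at half-maximal effect; 0% = DMSO-treated cells and -100% = media-only wells without cells; nearly all actives have a fitted effect of over 55% in size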
#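 Compounds were tested in concentration-response format on HT-1080-NT cells for 48 hours at 37 degrees C. Cell viability came from CellTiter-Glo luminescence; curves were classified by r2, response magnitude and activity.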
# Numbers without * were called inactive; u = inconclusive; x = no result shown; [ ] = remark or other dose. Only a selection was taken, and hits are over-represented in it overall. Unless noted, calls follow the shape of the dose curve; as a rule, active = well fitted curve in the direction sought with a large enough effect; inconclusive = small, poorly fitted or top-dose-only effect, or another doubt; inactive = no such curve, though single readings can be large; an effect the other way counts as inactive or inconclusive. Unless noted, % is scaled to controls: 0 for no effect and ±100 for the full control effect.
SMILES,TDP1 cell CPT,HT1080 IDH1KD tx,TDP1 cell noCPT,IL1B secr inh,ALOX12 inh,HT1080NT lethal
CCOC(=O)N1CCN(C(=O)c2cc(OC)c(OC)c(OC)c2)CC1,-3%,-1%,10%,0,0%,-1%
CC(C)(C)c1nnc(NC(=O)CCS(=O)(=O)Cc2ccccc2)s1,9.2µM*,u,12µM*,-2,-8%,-27%
CN(C(=O)Cc1ccc(F)cc1)C1CCc2ccccc21 (stereo not drawn),x,x,x,x,47%[176 µM],x
COc1ccccc1N1CCN(Cc2nc(N)nc(Nc3ccc(C)c(Cl)c3)n2)CC1,15µM*,u,9.2µM*,-15,-29%,u
C/C(=N\NC(=O)COc1ccc(C(C)(C)C)cc1)c1cc2ccccc2o1,0%,-17%,u,-25,-2%,-1%
Cc1ccc(NC(=O)CN2C(=O)NC(Cc3c[nH]c4ccccc34)C2=O)cc1S(=O)(=O)N1CCCCC1 (stereo not drawn),21µM*,-28%,21µM*,u,-12%,-28%
CCN(CC)c1cc(C)c2cc(NC(=O)c3ccc(Br)o3)ccc2n1,u,-22%,u,-66*,0%,-15%
CCC(=O)NC(c1ccccc1Cl)c1c(O)ccc2ccccc12 (stereo not drawn),16µM*,-28%,u,18,-16%,-22%
Cc1c(/C=N/NC(=O)c2ccccc2O)c2ccccn2c1C(=O)c1ccc(F)cc1,u,u,23µM*,-88*,-26%,u
CN1[C@@H](CCC(=O)N2CCN(c3ccccc3)CC2)CNC(=O)[C@@H]2[C@H]1CCN2Cc1ccc(CO)o1,x,x,x,x,114%,x
CCOC(=O)c1ccc2ncc(C(=O)OCC)c(NCCCOC(=O)c3ccc(Cl)cc3)c2c1,x,x,x,x,85%,x
CC(C)Nc1nc(N)c(C(=O)C23CC4CC(CC(C4)C2)C3)s1,21µM*,-4%,u,24,u,-1%
CCc1cnc2c(c1SCc1ccccc1C)c(=O)n(C)c(=O)n2C,-25%,x,u,x,-17%,x
CC(C)C(=O)N1CCC2(CCC(=O)N(Cc3ccccc3)CC2)CC1,x,x,x,x,16%,x
CCOc1ccc(NC(=O)c2ccccc2NC(=O)CNC2CCCC(C)C2C)cc1 (stereo not drawn),15µM*,0%,7.3µM*,19,0%,-7%
CCOc1c(Cl)cc(CNC(C)(C)CC(C)(C)C)cc1OC,u,u,21µM*,-12,0%,u
COc1ccc(C(=O)NNC(=O)c2ccc3ccccc3n2)cc1,16µM*,u,4.1µM*,-98*,8%,-15%
COc1cccc(Cn2nc3c4cc(F)ccc4n(Cc4ccc(F)cc4)cc-3c2=O)c1,-9%,2%,u,22,0%,9%
CC(C)CCSc1nc(N)c(C#N)cc1C#N,u,-29%,18µM*,u,-27%,-21%
CC(C)c1ccc(NC(=O)Cn2c(=O)n(CC3CCC(C(=O)NCCc4ccccc4)CC3)c(=O)c3ccccc32)cc1 (stereo not drawn),16µM*,x,15µM*,x,-19%,x
Cc1c(/C=C/C(=O)c2cccs2)cnn1C,16µM*,-4%,u,-23,32%,-11%
COc1ccccc1CNC(=O)c1csc(Cc2ccc(Cl)cc2)n1,u,-13%,u,-11,4%,-16%
